Among all 5,500 compounds or so, about 2,000 (36%) were called active. Another 18% or so got no clear call; they are omitted. Rule as the data show it: active = normalized growth mostly below about 0.91 (no sharp cut-off); inconclusive = no clear call, values can overlap the other calls; inactive = mostly above about 0.92. The list shows a part of the results.
Test: chemical genetic growth profiling, strain panel (AID 1159580);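 also: tested at 20 µM; growth read once vehicle control cultures reached saturation at 30 °C; 1 = growth at the plate median or of vehicle wells; lower values mean less growth of the strain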
Details: growth OD

Measured: normalized growth

CCC(=O)c1c(O)cc(O)cc1O
inactive: S. cerevisiae deletion strains, locus YKL009W, strain mrt4, active compounds read low 1.03 | S. cerevisiae deletion strains, locus YKL068W, active compounds read low 0.989 | S. cerevisiae deletion strains, locus YKL085W, strain MDH1 (second series), active compounds read low 0.986 | S. cerevisiae deletion strains, locus YKL085W, strain MDH1, active compounds read low 0.986 | S. cerevisiae deletion strains, locus YKL160W, strain elf1, active compounds read low 0.972 | S. cerevisiae deletion strains, locus YKL190W, strain CNB1, active compounds read low 1 | S. cerevisiae deletion strains, locus YKR001C, strain vps1, active compounds read low 0.959 | S. cerevisiae deletion strains, locus YKR026C, strain gcn3, active compounds read low 0.992 | S. cerevisiae deletion strains, locus YKR091W, strain srl3, active compounds read low 0.988 | S. cerevisiae deletion strains, locus YLL001W, strain dnm1, active compounds read low 0.99 | S. cerevisiae deletion strains, locus YLL026W, active compounds read low 0.999 | S. cerevisiae deletion strains, locus YLL041C, strain sdh2, active compounds read low 0.985 | S. cerevisiae deletion strains, locus YLR027C, strain aat2, active compounds read low 0.987 | S. cerevisiae deletion strains, locus YLR039C, strain RIC1, active compounds read low 0.938 | S. cerevisiae deletion strains, locus YLR058C, strain SHM2, active compounds read low 1 | S. cerevisiae deletion strains, locus YLR102C, strain apc9, active compounds read low 0.979 | S. cerevisiae deletion strains, locus YLR113W, strain HOG1, active compounds read low 0.974 | S. cerevisiae deletion strains, locus YLR221C, strain rsa3, active compounds read low 1.01 | S. cerevisiae deletion strains, locus YLR258W, strain gsy2, active compounds read low 0.996 | S. cerevisiae deletion strains, locus YLR262C, strain YPT6 (second series), active compounds read low 1.01 | S. cerevisiae deletion strains, locus YLR262C, strain YPT6, active compounds read low 0.991 | S. cerevisiae deletion strains, locus YLR268W, strain sec22, active compounds read low 0.968 | S. cerevisiae deletion strains, locus YLR320W, strain mms22, active compounds read low 1.01 | S. cerevisiae deletion strains, locus YLR330W, strain CHS5, active compounds read low 1 | S. cerevisiae deletion strains, locus YLR342W, strain FKS1 (second series), active compounds read low 1 | S. cerevisiae deletion strains, locus YLR342W, strain FKS1, active compounds read low 0.978 | S. cerevisiae deletion strains, locus YLR357W, strain rsc2, active compounds read low 0.968 | S. cerevisiae deletion strains, locus YLR370C, strain arc18, active compounds read low 0.981 | S. cerevisiae deletion strains, locus YLR371W, strain rom2, active compounds read low 0.982 | S. cerevisiae deletion strains, locus YLR384C, strain iki3, active compounds read low 0.98 | S. cerevisiae deletion strains, locus YLR418C, strain cdc73, active compounds read low 0.94 | S. cerevisiae deletion strains, locus YML016C, strain PPZ1, active compounds read low 0.999 | S. cerevisiae deletion strains, locus YML032C, strain rad52, active compounds read low 0.981 | S. cerevisiae deletion strains, locus YML120C, strain ndi1, active compounds read low 0.991 | S. cerevisiae deletion strains, locus YML124C, strain tub3, active compounds read low 0.978 | S. cerevisiae deletion strains, locus YMR058W, strain fet3, active compounds read low 0.978 | S. cerevisiae deletion strains, locus YMR078C, strain ctf18, active compounds read low 0.976 | S. cerevisiae deletion strains, locus YMR125W, strain sto1, active compounds read low 0.985 | S. cerevisiae deletion strains, locus YMR129W, active compounds read low 0.988 | S. cerevisiae deletion strains, locus YMR205C, strain PFK2, active compounds read low 0.998 | S. cerevisiae deletion strains, locus YMR223W, strain ubp8, active compounds read low 0.978 | S. cerevisiae deletion strains, locus YMR231W, strain pep5, active compounds read low 0.991 | S. cerevisiae deletion strains, locus YMR263W, strain SAP30, active compounds read low 1.01 | S. cerevisiae deletion strains, locus YMR307W, strain GAS1, active compounds read low 1.01 | S. cerevisiae deletion strains, locus YNL067W, strain RPL9B, active compounds read low 1.01 | S. cerevisiae deletion strains, locus YNL071W, strain lat1, active compounds read low 0.995 | S. cerevisiae deletion strains, locus YNL128W, strain TEP1, active compounds read low 1.01 | S. cerevisiae deletion strains, locus YNL153C, strain GIM3, active compounds read low 1.02 | S. cerevisiae deletion strains, locus YNL183C, strain NPR1, active compounds read low 0.953 | S. cerevisiae deletion strains, locus YNL209W, strain ssb2, active compounds read low 0.992 | S. cerevisiae deletion strains, locus YNL233W, strain BNI4, active compounds read low 0.988 | S. cerevisiae deletion strains, locus YNL248C, strain rpa49, active compounds read low 1 | S. cerevisiae deletion strains, locus YNL250W, strain rad50, active compounds read low 0.981 | S. cerevisiae deletion strains, locus YNL271C, strain bni1, active compounds read low 0.979 | S. cerevisiae deletion strains, locus YNL298W, strain CLA4, active compounds read low 0.973 | S. cerevisiae deletion strains, locus YNL307C, strain MCK1, active compounds read low 0.991 | S. cerevisiae deletion strains, locus YNL322C, strain KRE1 (second series), active compounds read low 0.97 | S. cerevisiae deletion strains, locus YNL322C, strain KRE1, active compounds read low 1.01 | S. cerevisiae deletion strains, locus YNR049C, strain mso1, active compounds read low 0.987 | S. cerevisiae deletion strains, locus YNR052C, strain pop2, active compounds read low 0.983 | S. cerevisiae deletion strains, locus YOL006C, strain TOP1, active compounds read low 1.12 | S. cerevisiae deletion strains, locus YOL012C, strain htz1 0.785 | S. cerevisiae deletion strains, locus YOL147C, strain pex11, active compounds read low 0.97 | S. cerevisiae deletion strains, locus YOR001W, strain rrp6, active compounds read low 1.02 | S. cerevisiae deletion strains, locus YOR061W, strain CKA2, active compounds read low 1.01 | S. cerevisiae deletion strains, locus YOR069W, strain VPS5, active compounds read low 1 | S. cerevisiae deletion strains, locus YOR070C, strain gyp1, active compounds read low 0.985 | S. cerevisiae deletion strains, locus YOR080W, strain dia2, active compounds read low 0.981 | S. cerevisiae deletion strains, locus YOR083W, strain WHI5, active compounds read low 0.983 | S. cerevisiae deletion strains, locus YOR106W, strain vam3, active compounds read low 0.987 | S. cerevisiae deletion strains, locus YOR136W, strain idh2, active compounds read low 0.984 | S. cerevisiae deletion strains, locus YOR144C, strain elg1, active compounds read low 0.986 | S. cerevisiae deletion strains, locus YOR184W, strain ser1, active compounds read low 0.992 | S. cerevisiae deletion strains, locus YOR231W, strain MKK1, active compounds read low 1.01 | S. cerevisiae deletion strains, locus YOR265W, strain rbl2, active compounds read low 0.982 | S. cerevisiae deletion strains, locus YOR270C, strain vph1, active compounds read low 1.04 | S. cerevisiae deletion strains, locus YOR290C, strain snf2, active compounds read low 0.973 | S. cerevisiae deletion strains, locus YOR316C, strain cot1, active compounds read low 0.984 | S. cerevisiae deletion strains, locus YPL051W, strain arl3, active compounds read low 0.973 | S. cerevisiae deletion strains, locus YPL055C, strain LGE1, active compounds read low 1.02 | S. cerevisiae deletion strains, locus YPL078C, strain atp4, active compounds read low 0.996 | S. cerevisiae deletion strains, locus YPL106C, strain sse1, active compounds read low 0.938 | S. cerevisiae deletion strains, locus YPL240C, strain hsp82, active compounds read low 0.991 | S. cerevisiae deletion strains, locus YPL241C, strain CIN2, active compounds read low 0.996 | S. cerevisiae deletion strains, locus YPL256C, strain CLN2, active compounds read low 0.997 | S. cerevisiae deletion strains, locus YPR119W, strain clb2, active compounds read low 0.971 | S. cerevisiae deletion strains, locus YPR141C, strain kar3, active compounds read low 0.974 | S. cerevisiae deletion strains, locus YPR163C, strain tif3, active compounds read low 0.991 | S. cerevisiae deletion strains, locus YPR167C, strain met16, active compounds read low 0.98 | S. cerevisiae deletion strains, strain wtn01, active compounds read low 0.978 | S. cerevisiae strains, strain wild type, active compounds read low 1.01

Source: PubChem BioAssay AID1159580 (chemical genetic matrix, 2015)
